# Laboratory results taken from the supplement of paper PMC10369915.
# Molecular target: SHP2 N-SH2 domain T42A
# Test: log2 enrichment relative to wild-type ITIM peptide; higher = stronger binding
row,Binder,log2 enrichment
1,VYSVDYGELDF [PD-1 ITIM pTyr223 peptide variant F219Y],0.45
2,VFSYDYGELDF [PD-1 ITIM pTyr223 peptide variant V221Y],0.57
3,VFSVDYGRLDF [PD-1 ITIM pTyr223 peptide variant E225R],-0.382
4,VFSVDYGYLDF [PD-1 ITIM pTyr223 peptide variant E225Y],-0.767
5,VFSLDYGELDF [PD-1 ITIM pTyr223 peptide variant V221L],-0.962
6,VFSVHYGELDF [PD-1 ITIM pTyr223 peptide variant D222H],1.68
7,VFSVDYMELDF [PD-1 ITIM pTyr223 peptide variant G224M],-0.224
8,VRSVDYGELDF [PD-1 ITIM pTyr223 peptide variant F219R],1.24
9,VFSVDYGELWF [PD-1 ITIM pTyr223 peptide variant D227W],-0.71
10,VFSVDYGHLDF [PD-1 ITIM pTyr223 peptide variant E225H],-0.301
11,VFSFDYGELDF [PD-1 ITIM pTyr223 peptide variant V221F],-1.03
12,VFSVYYGELDF [PD-1 ITIM pTyr223 peptide variant D222Y],0.0176
13,VFSVDYKELDF [PD-1 ITIM pTyr223 peptide variant G224K],2.48
14,VFSVDYGFLDF [PD-1 ITIM pTyr223 peptide variant E225F],-0.82
15,MFSVDYGELDF [PD-1 ITIM pTyr223 peptide variant V218M],0.0157
16,VFWVDYGELDF [PD-1 ITIM pTyr223 peptide variant S220W],-0.544
17,VFSVMYGELDF [PD-1 ITIM pTyr223 peptide variant D222M],0.307
18,VWSVDYGELDF [PD-1 ITIM pTyr223 peptide variant F219W],-0.244
19,VFSVDYGKLDF [PD-1 ITIM pTyr223 peptide variant E225K],0.303
20,VFSHDYGELDF [PD-1 ITIM pTyr223 peptide variant V221H],-1.23

row,Binder,log2 enrichment
1,VFSVDYYELDF [PD-1 ITIM pTyr223 peptide variant G224Y],-0.792
2,VFSVDYWELDF [PD-1 ITIM pTyr223 peptide variant G224W],-0.623
3,VFSIDYGELDF [PD-1 ITIM pTyr223 peptide variant V221I],-0.464
4,VFSVDYGEKDF [PD-1 ITIM pTyr223 peptide variant L226K],-1.37
5,VFSVIYGELDF [PD-1 ITIM pTyr223 peptide variant D222I],-0.259
6,VFSVDYGEYDF [PD-1 ITIM pTyr223 peptide variant L226Y],-1.46
7,VFRVDYGELDF [PD-1 ITIM pTyr223 peptide variant S220R],1.22
8,VFHVDYGELDF [PD-1 ITIM pTyr223 peptide variant S220H],0.0672
9,VFMVDYGELDF [PD-1 ITIM pTyr223 peptide variant S220M],-0.0956
10,VFSVDYGELDL [PD-1 ITIM pTyr223 peptide variant F228L],-1.19
11,VFSVDYGEIDF [PD-1 ITIM pTyr223 peptide variant L226I],-0.691
12,VVSVDYGELDF [PD-1 ITIM pTyr223 peptide variant F219V],-0.0583
13,VFSVDYGELRF [PD-1 ITIM pTyr223 peptide variant D227R],-0.941
14,FFSVDYGELDF [PD-1 ITIM pTyr223 peptide variant V218F],-0.37
15,IFSVDYGELDF [PD-1 ITIM pTyr223 peptide variant V218I],-0.151
16,VFSVDYGEHDF [PD-1 ITIM pTyr223 peptide variant L226H],-1.46
17,VFSRDYGELDF [PD-1 ITIM pTyr223 peptide variant V221R],-1.04
18,VFSVDYGELDW [PD-1 ITIM pTyr223 peptide variant F228W],0.678
19,KFSVDYGELDF [PD-1 ITIM pTyr223 peptide variant V218K],0.439
20,VFSMDYGELDF [PD-1 ITIM pTyr223 peptide variant V221M],-0.943

row,Binder,log2 enrichment
1,VFSVDYGELDV [PD-1 ITIM pTyr223 peptide variant F228V],-1.42
2,VFSVDYGELVF [PD-1 ITIM pTyr223 peptide variant D227V],-0.565
3,VFFVDYGELDF [PD-1 ITIM pTyr223 peptide variant S220F],-0.202
4,VFSVDYGELLF [PD-1 ITIM pTyr223 peptide variant D227L],-0.728
5,VFSVDYGELDY [PD-1 ITIM pTyr223 peptide variant F228Y],-1.37
6,VFSVDYGELHF [PD-1 ITIM pTyr223 peptide variant D227H],-0.826
7,VFSVDYGELDR [PD-1 ITIM pTyr223 peptide variant F228R],-1.52
8,VFSKDYGELDF [PD-1 ITIM pTyr223 peptide variant V221K],-1
9,VFSVDYGELDI [PD-1 ITIM pTyr223 peptide variant F228I],-1.45
10,VFSVRYGELDF [PD-1 ITIM pTyr223 peptide variant D222R],2.89
11,VFSVDYGLLDF [PD-1 ITIM pTyr223 peptide variant E225L],-0.496
12,VFSVDYGELFF [PD-1 ITIM pTyr223 peptide variant D227F],-0.714
13,VFSVDYGELDH [PD-1 ITIM pTyr223 peptide variant F228H],-1.32
14,VFSVFYGELDF [PD-1 ITIM pTyr223 peptide variant D222F],-0.334
15,VFSVDYLELDF [PD-1 ITIM pTyr223 peptide variant G224L],-0.0968
16,YFSVDYGELDF [PD-1 ITIM pTyr223 peptide variant V218Y],-0.0716
17,VFSVVYGELDF [PD-1 ITIM pTyr223 peptide variant D222V],0.135
18,VFSVWYGELDF [PD-1 ITIM pTyr223 peptide variant D222W],-0.569
19,VFSVDYGILDF [PD-1 ITIM pTyr223 peptide variant E225I],-0.312
20,VFVVDYGELDF [PD-1 ITIM pTyr223 peptide variant S220V],-0.0553
